Reference: ChEMBL document CHEMBL3988442, “University of Dundee, Small-Polar-MMV Screening Library” (2021)
Screen size: about 48,000 compounds; about 13,000 (27%) showed an effect of 50% or more. This is one part of the list.

system: Wolbachia pipientis; assay: Anti-Wolbachia Cell-Based Screen; format: functional; design: scale not given: in the data most compounds retested in dose-response had high values; settings: 5 µM

Point of comparison: `CN1CCCCC[C@@H]2[C@@H]1[C@H](c1ccccc1)CN2C(=O)c1cccnc1`, “Percent Effect” value 98.96%. Against it:
- Cc1csc(N2CCCN(Cc3ccn(C)c(=O)c3)CC2)n1 — lower, 2.494%
- CNS(=O)(=O)CCn1cc(-c2ccc(NC(C)=O)cc2)nn1 — lower, -17.97%
- Cc1ccc(S(=O)(=O)N2CCC(Oc3cccnn3)CC2)c(C)c1 — lower, -2.974%
- CN(C)S(=O)(=O)N1CCC(Oc2ccccn2)CC1 — lower, -12.57%
- CN(C)S(=O)(=O)N1CCC(Oc2cccnn2)CC1 — higher, 154.7%
- Cc1cc(CN2CC[C@H]3C[C@H](C(=O)Nc4cccnc4C)O[C@@H]3C2)no1.O=C(O)C(F)(F)F.O=C(O)C(F)(F)F — lower, 0%
- COCC(=O)N1Cc2cnc(Cc3ccc(OC)cc3)nc2C1 — lower, -9.911%
- Cc1c(C(C)NC(=O)Nc2ccc(F)cc2F)cnn1C (stereo not given) — lower, -7.694%
- CC(C)CC(=O)N1CC(=O)c2sc(Nc3ccc(F)cc3F)nc2C1 — higher, 102.3%
- CC(C)(C)NC(=O)CN1CCN(C(=O)Nc2ccc(F)cc2F)CC1 — lower, 10.15%
- COc1ccccc1NC(=O)CC(C)NCCc1sc(C)nc1C (stereo not given) — lower, -7.62%
- COc1ccccc1Nc1nc2c(s1)C(=O)CN(C(=O)CC(C)C)C2 — higher, 106.8%
- COc1ccccc1NC(=O)CC(C)NCc1scnc1C (stereo not given) — lower, -14.83%
- COCC(=O)N1CC(=O)c2sc(Nc3ccc(F)cc3F)nc2C1 — lower, 92.12%
- CNS(=O)(=O)Cc1ccccc1CNc1ccc(C#N)cn1 — lower, 4.345%
- Cc1cnccc1-n1nc(C(C)C)nc1CS(C)(=O)=O — lower, -11.94%
- Cn1cc(C(NCCc2ccccn2)c2cccc(F)c2)cn1 (stereo not given) — lower, -5.902%
- CN(C(=O)CCc1ccsc1)S(C)(=O)=O — lower, -3.197%
- CC(C)CNC(=O)N1C[C@H]2CC[C@@]3(N=C(c4ccccc4)NC3=O)[C@H]2C1 — lower, -1.799%
- CC1(C)CC(CN2CCC3(CCC(=O)N(CCO)C3)CC2)CCO1 (stereo not given) — lower, -24.07%
- CN(C)CCCNCC1CCOC(C)(C)C1 (stereo not given) — lower, 84.35%
- CN(C)CCNCC1CCOC(C)(C)C1 (stereo not given) — higher, 114.8%
- CC(C)NC(=O)C(C(C)C)n1cnc2cc(F)c(F)cc21 (stereo not given) — lower, -2.583%
- Cn1cnc2c1C(C(=O)N1CCOCC1)N(C(=O)c1ccccc1)CC2 (stereo not given) — lower, 1.78%
- Cc1ccc(-c2cc(N)c(=O)n(CC(=O)NCC3CCCCC3)n2)s1 — lower, -12.04%
- CNC(=O)C1CCCCN1C(=O)Cc1csc(-c2ccc(C)o2)n1 (stereo not given) — lower, 7.331%
- CC1CCCN(C(=O)Cn2cc(I)cn2)C1 (stereo not given) — lower, 2.299%
- CCOC(=O)CC1CCCCN1C(=O)c1cc(C)oc1C (stereo not given) — lower, 1.644%
- CCOC(=O)CC1CCCCN1C(=O)c1cc(=O)[nH]c(=O)[nH]1 (stereo not given) — lower, 3.722%
- CCC1CCCCN1C(=O)Cn1nc(-c2ccc(C)s2)cc(N)c1=O (stereo not given) — higher, 132.6%
- CCC1CCCCN1C(=O)Cn1nc(-c2ccc(C)o2)cc(N)c1=O (stereo not given) — higher, 125.9%
- Cc1cc(C)n(C2CCCN(C(=O)Cn3ccc(=O)n(C)c3=O)C2)n1 (stereo not given) — lower, 5.694%
- Cc1cc(-c2cc(N)c(=O)n(CC(=O)N3CCCC(C)C3)n2)c(C)o1 (stereo not given) — higher, 135.5%
- CCC1CCCCN1C(=O)Cn1cnc(C#N)n1 (stereo not given) — lower, -4.598%
- CCC1CCCCN1C(=O)Cn1nc(-c2cc(C)oc2C)cc(N)c1=O (stereo not given) — higher, 172.7%
- Cl.O=C(NCC1CCC2(CCNCC2)CO1)c1ccno1 (stereo not given) — lower, -17.95%
- COC(=O)N1CCC(Nc2cccc(F)c2C(C)=O)C1 (stereo not given) — lower, 18.09%
- Cc1cc(CNc2ccc3nc(C4CC4)sc3c2)no1 — lower, -18.62%
- COc1ccc(C)cc1CCNS(=O)(=O)c1ccc2c(c1)CCC(=O)N2 — lower, -14.2%
- CCCN1CCC(NCc2ccncc2)CC1 — lower, 12.05%
- COCCN1CCC(NCc2cc(F)ccc2F)C1 (stereo not given) — higher, 105%
- COCCN1CCC(NCc2ccc(Cl)cc2)C1 (stereo not given) — lower, 79.9%
- COCCN1CCC(NCc2c(F)cccc2F)C1 (stereo not given) — lower, 93.26%
- COCCN1CCC(NCc2c(C)nn(C)c2N(C)C)CC1 — lower, -18.36%
- COCCN1CCC(NC(=O)NCC2(c3cccc(F)c3)CC2)C1 (stereo not given) — lower, 7.702%
- COCCN1CCC(NCc2ccc(C#N)cc2)C1 (stereo not given) — lower, -5.015%
- COCCN1CCC(NCc2cccc(F)c2)C1 (stereo not given) — lower, 4.631%
- COCCN1CCC(NCc2cccnc2)C1 (stereo not given) — lower, -0.4239%
- COCCN1CCC(CNC(=O)CCc2cc(F)ccc2F)C1 (stereo not given) — lower, -0.9804%
- COCCN1CCC(NCc2cccc(C)c2)C1 (stereo not given) — lower, 89.68%
- CSc1ccc(CN(C(=O)c2cc[nH]n2)C2CC2)cc1 — lower, -13.27%
- CCCN(Cc1nccn1C)C(=O)C(CC)Nc1cccc(OC)c1 (stereo not given) — lower, -30.45%
- COCCN1CCC(NC(=O)C(C)C)CC1 — lower, -12.29%
- COCCN1CCC(NCc2ccc(F)cc2F)C1 (stereo not given) — lower, 87.91%
- Cc1cc(C(F)(F)F)nn1C(C)C(=O)Nc1ccncc1 (stereo not given) — lower, 11.57%
- Cc1cc(C(F)F)nn1C(C)C(=O)NCc1nccn1C (stereo not given) — higher, 129.1%
- CC(C)Nc1ncccc1C(=O)NCc1ncc[nH]1 — lower, 7.716%
- CCCN(Cc1nccn1C)C(=O)c1cc(C(C)C)on1 — lower, -14.15%
- Cc1cccc(I)c1C(=O)NCc1ncc[nH]1 — lower, -11.65%
- Cc1cc(C(F)F)nn1C(C)C(=O)NCc1ncc[nH]1 (stereo not given) — higher, 132.9%
- Cc1ncc2c(n1)CCN(Cc1nc(Cc3ccccc3)no1)C2 — lower, 2.52%
- Cc1noc([C@@H]2C[C@H](NC(=O)Nc3ccccc3)CN2C)n1 — lower, 1.901%
- CN(C)C(=O)C1CCCN1C(=O)c1ccc(Cn2ccnc2)o1 (stereo not given) — lower, -6.024%
- COCCN1CCN(c2nc(O)cc(Cc3ccccc3F)n2)CC1 — higher, 126.9%
- CN1CCN(c2nc(O)cc(Cc3ccccc3F)n2)CC1 — higher, 156.6%
- CCOc1ccnc(N2CCN(CCOC)CC2)n1 — lower, -0.8063%
- CCN1CCCC(O)(CNCc2ccccc2F)C1 (stereo not given) — lower, 5.055%
- COCCN1CCN(Cc2coc(-c3ccccc3Cl)n2)CC1 — lower, -11.13%
- CC(NCc1ccccn1)c1ccc(N2CCN(C)CC2)c(F)c1 (stereo not given) — lower, -5.411%
- COc1ccc2c(C)nc(N3C[C@@H](C)O[C@@H](C)C3)nc2c1 — lower, -4.468%
- C[C@@H]1CN(Cc2ccccc2F)CC(C(N)=O)O1 (stereo not given in full) — lower, 1.23%
- CN1CCN(CCCNS(=O)(=O)Cc2ccccc2F)CC1 — lower, -19.52%
- CCN1CCN(c2ccc(F)cc2C(C)NCc2ccccn2)CC1 (stereo not given) — lower, 9.781%
- C[C@@H]1CN(c2nc(O)cc(Cc3ccccc3F)n2)C[C@H](C)O1 — higher, 156.7%
- CCN1CCN(c2nc(O)cc(Cc3ccccc3F)n2)CC1 — higher, 169.1%
- c1ccc(Cn2cccn2)c(CN2CCC3(CCCNC3)C2)c1 (stereo not given) — lower, -20.95%
- O=S(=O)(CCO)Cc1ccc(OCC(F)(F)F)cc1 — lower, 1.249%
- COCCOCCNC(=O)C(C)Oc1ccccc1C(F)(F)F (stereo not given) — lower, 0.2325%
- O=C(O)C(F)(F)F.c1cc(CN2CCCn3cnc(COCC4CC4)c3C2)co1 — lower, 3.975%
- CC(C)Cc1cc(C(=O)NCC(O)c2ccc(F)cc2)n(C)n1 (stereo not given) — lower, 0.3453%
- CCCc1cc(C(=O)NC(c2ccccc2)c2n[nH]c(C)n2)[nH]n1 (stereo not given) — lower, 3.333%
- CCCc1cc(C(=O)N(C)Cc2cnc3ccccc3n2)n(C)n1 — lower, -19.21%
- CCC(NC(=O)c1cc(CC(C)C)nn1C)c1ccnn1C (stereo not given) — lower, 9.016%
- CCCc1cc(C(=O)N[C@@H](CO)[C@@H](O)c2ccccc2)n(C)n1 — higher, 130.2%
- CCCc1cc(C(=O)N[C@H](C)[C@@H](O)c2ccc(O)cc2)n(C)n1 — higher, 110%
- O=C(CCCn1cncn1)NC1(c2cccc(Br)c2)CC1 — lower, -89.93%
- O=S(=O)(NCCc1ccccc1C(F)(F)F)N1CCOCC1 — lower, 96.69%
- O=S(=O)(NCCc1ccccc1F)N1CCOCC1 — higher, 104.5%
- O=S(=O)(Cc1ccccc1F)NCCN1CCOCC1 — lower, -10.21%
- CCOc1ncccc1CNS(=O)(=O)N1CCOCC1 — lower, -0.8612%
- O=C(Cc1ccccc1F)NCCN1CCOCC1 — lower, 3.995%
- O=S(=O)(NCc1cccnc1OC1CCCC1)N1CCOCC1 — lower, -7.047%
- Cc1nc(S(=O)(=O)N2CCc3[nH]nc(CCC(C)C)c3C2)cn1C — lower, 14.04%
- CC(C)CN1CC(c2nc(CCc3ccccc3)n[nH]2)CC1=O (stereo not given) — lower, 6.531%
- Cc1nnsc1C(=O)N1CC[C@H](c2ccccc2)[C@@H]2[C@H]1CCCCN2C — higher, 109%
- CN1CCCC[C@@H]2[C@H]1[C@@H](c1ccccc1)CCN2C(=O)c1cccnc1 — lower, 94.07%
- O=C(c1cccnc1)N1CCCC1C1CCN(Cc2ccccc2)CC1 (stereo not given) — lower, -39.09%
- CN1CCCC[C@@H]2[C@H]1[C@@H](c1ccccc1)CCN2C(=O)c1ccncc1 — lower, 88.59%
- O=C(c1ccncc1)N1CCCC1C1CCN(Cc2ccccc2)CC1 (stereo not given) — lower, -37.72%
- CC(C)=CCN1CCN(C(=O)c2snnc2C)[C@H]2CS(=O)(=O)C[C@H]21 — lower, -1.087%
- Cc1nnsc1C(=O)N1CCN(CC2CC2)[C@@H]2CS(=O)(=O)C[C@@H]21 — lower, 2.438%
- CN1CCCC[C@@H]2[C@H]1[C@@H](c1ccccc1)CCN2C(=O)c1ccccc1 — lower, -7.424%
- COC(=O)C1CCCN1C(=O)c1ccc(Cl)cc1F (stereo not given) — lower, 16.38%
- CN1CCN(c2ccc(NC(=O)c3ccccn3)c(C(F)(F)F)c2)CC1 — lower, -8.677%
